Laboratory results published in PubChem BioAssay.
For part of these data: Results with a measured potency or affinity are listed apart. Active and inactive are the calls of the source. Unless noted, the rule behind the calls is not given here.

What was measured:
[1] = antimalarial activity against Dd2 strain (AID 2302;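 active = growth inhibition above 50% at the single 2 µM test dose, taken to imply half-maximal potency below 2 µM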;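 note: 0% = DMSO untreated growth and 100% = chloroquine plus artemisinin killed control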); details: P. falciparum Dd2 in RBCs, LDH growth readout, 72 h; at 2 µM; hits give high values
[2] = human hepatoma cell viability loss – ATP luminescence, cytotoxicity control for P. falciparum antimalarial project, primary screen (AID 2303;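 active = inhibition above 50%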;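 note: 0% = DMSO wells and 100% = digitonin-killed cells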); details: HepG2 viability, 24-48 h, at 10 µM, hits give high values
[3] = target: L-lactate dehydrogenase (Plasmodium falciparum (isolate CDC / Honduras)) (UniProt Q27743); test: PfLDH activity inhibition – cell lysate, 3D7 strain, counter-screen for P. falciparum growth inhibition project (AID 2304);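 note: 0% = vehicle and 100% = reference inhibitor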; details: P. falciparum 3D7 crude extract, LDH APAD/NBT absorbance; at 2 µM; hits give high values
[4] = inhibition of 3D7 malaria parasite growth – strain 3D7 (AID 2306);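 note: 0% = DMSO wells and 100% = chloroquine plus artemisinin control wells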; details: P. falciparum 3D7 erythrocytic growth, LDH absorbance, 72 h; at 2 µM; hits give high values
[5] = target: Calcium-dependent protein kinase 1 (Plasmodium falciparum (isolate 3D7)) (UniProt P62344); test: PfCDPK1 kinase inhibitors, biochemical, TCAMS library (AID 1159585; cut-off not given, nearly all actives have IC50 up to about 0.98 µM;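 note: inhibitors leave more ATP so luminescence rises with inhibition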); details: recombinant PfCDPK1, Kinase-Glo ATP depletion luminescence
[6] = target: Plasmodium falciparum protein kinase 6 (PK6, PF3D7_1337100) (UniProt Q8IDW1); test: PfPK6 kinase inhibitors, biochemical, TCAMS library (AID 1159586); details: recombinant PfPK6, Kinase-Glo ATP depletion luminescence
[7] = target: Protein kinase 7 (PK7), Plasmodium falciparum 3D7 (PF3D7_0213400) (UniProt Q7YTF7); test: inhibition of Plasmodium PK7 catalytic activity – biochemical, TCAMS antimalarial set, Kinase-Glo luminescence (AID 1159587); details: recombinant PfPK7, Kinase-Glo ATP depletion luminescence
[8] = target: Calcium-dependent protein kinase 4 (Plasmodium falciparum (isolate 3D7)) (UniProt Q8IBS5); test: PfCDPK4 kinase inhibitors, biochemical, TCAMS library (AID 1159588; cut-off not given, nearly all actives have IC50 up to about 0.91 µM); details: recombinant PfCDPK4, Kinase-Glo ATP depletion luminescence
Chain of Calcium-dependent protein kinase 4 (Plasmodium falciparum (isolate 3D7)) (Q8IBS5 whole entry, looked up): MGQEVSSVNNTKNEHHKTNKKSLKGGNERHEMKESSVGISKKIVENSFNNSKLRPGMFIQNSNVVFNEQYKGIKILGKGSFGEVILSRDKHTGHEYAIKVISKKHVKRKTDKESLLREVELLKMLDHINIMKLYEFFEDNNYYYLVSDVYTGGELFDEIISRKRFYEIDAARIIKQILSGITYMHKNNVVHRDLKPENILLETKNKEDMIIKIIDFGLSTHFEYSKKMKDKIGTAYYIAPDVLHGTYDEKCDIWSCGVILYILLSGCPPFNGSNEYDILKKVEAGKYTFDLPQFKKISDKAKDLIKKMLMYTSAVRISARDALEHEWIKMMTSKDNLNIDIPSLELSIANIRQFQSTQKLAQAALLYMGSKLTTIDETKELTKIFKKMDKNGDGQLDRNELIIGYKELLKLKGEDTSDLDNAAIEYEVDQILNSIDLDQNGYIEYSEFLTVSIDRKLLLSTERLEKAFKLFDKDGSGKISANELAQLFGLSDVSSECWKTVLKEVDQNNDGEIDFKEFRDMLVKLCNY

Chain of Protein kinase 7 (PK7), Plasmodium falciparum 3D7 (PF3D7_0213400) (Q7YTF7 1-343): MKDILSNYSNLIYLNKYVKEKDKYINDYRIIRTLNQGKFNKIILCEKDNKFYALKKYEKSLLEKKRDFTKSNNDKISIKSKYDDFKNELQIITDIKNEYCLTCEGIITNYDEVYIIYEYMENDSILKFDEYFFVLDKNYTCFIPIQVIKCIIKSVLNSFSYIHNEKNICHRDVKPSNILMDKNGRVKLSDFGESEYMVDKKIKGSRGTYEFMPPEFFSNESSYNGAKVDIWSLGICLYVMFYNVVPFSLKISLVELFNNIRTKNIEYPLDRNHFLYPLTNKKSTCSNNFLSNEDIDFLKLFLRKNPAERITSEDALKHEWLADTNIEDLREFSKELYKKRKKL
Chain of Calcium-dependent protein kinase 1 (Plasmodium falciparum (isolate 3D7)) (P62344 whole entry, looked up): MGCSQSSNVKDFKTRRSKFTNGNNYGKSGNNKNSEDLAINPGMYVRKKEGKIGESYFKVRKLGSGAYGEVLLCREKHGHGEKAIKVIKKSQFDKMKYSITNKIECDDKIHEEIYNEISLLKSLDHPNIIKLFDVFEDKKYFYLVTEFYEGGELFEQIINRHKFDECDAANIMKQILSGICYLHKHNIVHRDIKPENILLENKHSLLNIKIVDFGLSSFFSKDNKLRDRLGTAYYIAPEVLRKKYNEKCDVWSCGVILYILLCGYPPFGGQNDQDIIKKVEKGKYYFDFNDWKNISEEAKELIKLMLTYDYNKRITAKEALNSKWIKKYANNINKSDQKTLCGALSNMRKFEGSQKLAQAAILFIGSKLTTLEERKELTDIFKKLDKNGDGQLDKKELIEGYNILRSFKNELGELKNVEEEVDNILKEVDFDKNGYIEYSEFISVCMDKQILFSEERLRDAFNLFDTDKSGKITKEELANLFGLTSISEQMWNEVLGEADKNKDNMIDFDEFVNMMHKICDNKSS
Chain of Plasmodium falciparum protein kinase 6 (PK6, PF3D7_1337100) (Q8IDW1 1-305): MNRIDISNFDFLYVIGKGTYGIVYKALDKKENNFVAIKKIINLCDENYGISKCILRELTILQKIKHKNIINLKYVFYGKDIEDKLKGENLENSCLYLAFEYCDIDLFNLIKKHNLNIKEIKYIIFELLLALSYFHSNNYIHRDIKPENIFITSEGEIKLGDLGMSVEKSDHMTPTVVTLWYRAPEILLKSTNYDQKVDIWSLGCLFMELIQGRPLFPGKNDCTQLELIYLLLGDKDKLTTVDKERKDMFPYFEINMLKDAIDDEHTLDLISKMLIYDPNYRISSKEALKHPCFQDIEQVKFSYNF
Chain of L-lactate dehydrogenase (Plasmodium falciparum (isolate CDC / Honduras)) (Q27743 whole entry, looked up): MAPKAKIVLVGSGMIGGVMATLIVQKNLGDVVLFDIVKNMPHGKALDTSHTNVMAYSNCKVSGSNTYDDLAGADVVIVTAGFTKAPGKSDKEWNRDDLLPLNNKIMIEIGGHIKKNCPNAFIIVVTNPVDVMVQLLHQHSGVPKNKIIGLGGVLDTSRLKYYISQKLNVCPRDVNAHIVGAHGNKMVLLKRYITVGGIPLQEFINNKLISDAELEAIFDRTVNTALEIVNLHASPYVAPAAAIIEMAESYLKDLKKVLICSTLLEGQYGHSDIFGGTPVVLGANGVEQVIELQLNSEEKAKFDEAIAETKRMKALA

CCN(CC)CCNC(=O)c1ccc(NC(=O)c2oc3c(Cl)cccc3c2C)cc1
active: growth inhibition [1] 68% | growth inhibition [4] 98%
inactive: inhibition [2] 24% | inhibition [3] 5% | outcome [5] | outcome [6] | outcome [7] | outcome [8]

Cc1cc(NN=Cc2ccccc2[N+](=O)[O-])c2cc(C(F)(F)F)ccc2n1
inactive: growth inhibition [1] 39% | inhibition [2] -5% | inhibition [3] 1% | outcome [5] | outcome [6] | outcome [7] | outcome [8]
active: growth inhibition [4] 97%

O=c1cc(NCCNCc2cccc(-c3ccccc3)c2)[nH]c2ccccc12
active: growth inhibition [1] 68% | growth inhibition [4] 93%
inactive: inhibition [2] -2% | inhibition [3] -6% | outcome [5] | outcome [6] | outcome [7] | outcome [8]

c1ccc(CNc2nc(NCCc3cnc[nH]3)nc(NCc3cccc4ccccc34)n2)cc1
inactive: growth inhibition [1] 1% | inhibition [2] 9% | inhibition [3] -4% | outcome [5] | outcome [6] | outcome [7] | outcome [8]
active: growth inhibition [4] 91%

COc1ccc(C(=O)NCc2ccccc2-c2ccc(C(C)(C)C)cc2)cc1O
inactive: inhibition [2] 10% | inhibition [3] 1% | outcome [5] | outcome [6] | outcome [7] | outcome [8]
active: growth inhibition [1] 97% | growth inhibition [4] 99%

COc1ccc(CN(C)CCCc2ccc(NC(=O)c3cccc4c(=O)c5ccccc5[nH]c34)cc2)cc1OC
active: growth inhibition [1] 54% | inhibition [2] 77% | growth inhibition [4] 99%
inactive: inhibition [3] -1% | outcome [5] | outcome [6] | outcome [7] | outcome [8]

Oc1ccccc1Nc1nc(NCc2ccco2)c2ccccc2n1
inactive: inhibition [2] 0% | inhibition [3] 3% | outcome [5] | outcome [6] | outcome [7] | outcome [8]
active: growth inhibition [1] 71% | growth inhibition [4] 99%

O=C(Nc1cccc(-c2ccc(-c3nc4ccc(C(F)(F)F)cc4[nH]3)cc2)c1)c1cnc[nH]1
inactive: growth inhibition [1] 21% | inhibition [2] 16% | inhibition [3] -3% | outcome [5] | outcome [6] | outcome [7] | outcome [8]
active: growth inhibition [4] 91%

O=C(Nc1ccc(Cl)cn1)c1sc2ccccc2c1O
inactive: growth inhibition [1] 18% | inhibition [2] 2% | inhibition [3] -3% | outcome [5] | outcome [6] | outcome [7] | outcome [8]
active: growth inhibition [4] 99%

CCc1c[nH]c2c(N3CCCS3(=O)=O)cc(C(=O)N[C@@H](Cc3ccccc3)[C@H](O)CNC3CCCCC3)cc12
inactive: inhibition [2] 6% | inhibition [3] -7% | outcome [5] | outcome [6] | outcome [7] | outcome [8]
active: growth inhibition [1] 89% | growth inhibition [4] 99%

Cc1c(CNCCCNc2cc(=O)c3ccccc3[nH]2)sc(-c2ccco2)c1Br
active: growth inhibition [4] 93%
inactive: growth inhibition [1] 39% | inhibition [2] -4% | inhibition [3] -1% | outcome [5] | outcome [6] | outcome [7] | outcome [8]

Cc1cccc2[nH]c(-c3cccc(-c4cccc(CNCc5cccc(N)c5)c4)c3)nc12
active: growth inhibition [1] 73% | growth inhibition [4] 101%
inactive: inhibition [2] 14% | inhibition [3] 1% | outcome [5] | outcome [6] | outcome [7] | outcome [8]

Cn1c(NC(=O)c2ccc(CNC(=O)c3ccc(O)c(-c4ccc(Cl)c(Cl)c4)c3)cc2)nc2ccccc21
active: growth inhibition [1] 74% | growth inhibition [4] 94%
inactive: inhibition [2] 20% | inhibition [3] -1% | outcome [5] | outcome [6] | outcome [7] | outcome [8]

NC(=O)C1CCN(Cc2ccc(-c3cccc(-c4nc5ccc(F)cc5[nH]4)c3)cc2)CC1
active: growth inhibition [4] 90%
inactive: growth inhibition [1] 3% | inhibition [2] 10% | inhibition [3] -8% | outcome [5] | outcome [6] | outcome [7] | outcome [8]

COc1ccc2nccc(N(C)CC3(O)CCC(NCc4cc5c(cn4)OCCO5)CC3)c2n1 (configuration not stated)
inactive: growth inhibition [1] 14% | inhibition [2] 1% | inhibition [3] -2% | outcome [5] | outcome [6] | outcome [7] | outcome [8]
active: growth inhibition [4] 99%

Cc1cccc(-c2cccc3c(NC(=O)N4CCc5cc6nccc(N7CCN8CCC[C@H]8C7)c6cc54)cccc23)n1
inactive: inhibition [2] 14% | inhibition [3] -6% | outcome [5] | outcome [6] | outcome [7] | outcome [8]
active: growth inhibition [1] 68% | growth inhibition [4] 94%

CCCC[C@H](NC(=O)O[C@H](COc1ccc(OCc2ccccc2)cc1)C(C)(C)C)C(=O)C(=O)Nc1ccn[nH]1
active: growth inhibition [1] 71% | growth inhibition [4] 88%
inactive: inhibition [2] 21% | inhibition [3] -1% | outcome [5] | outcome [6] | outcome [7] | outcome [8]

Cc1ccc(C(=O)Nc2cccc([N+](=O)[O-])c2)cc1S(=O)(=O)N1CC(C)CC(C)C1 (configuration not stated)
inactive: growth inhibition [1] 42% | inhibition [2] 24% | inhibition [3] -1% | outcome [5] | outcome [6] | outcome [7] | outcome [8]
active: growth inhibition [4] 100%

C=CCOc1ccccc1CNCC(O)c1cc(Br)cs1 (configuration not stated)
inactive: inhibition [2] 25% | inhibition [3] -4% | outcome [5] | outcome [6] | outcome [7] | outcome [8]
active: growth inhibition [1] 72% | growth inhibition [4] 93%

O=c1cc(NCc2ccccc2NCc2ccc(Cl)c(Cl)c2)[nH]c2ccccc12
inactive: inhibition [2] 10% | inhibition [3] 3% | outcome [5] | outcome [6] | outcome [7] | outcome [8]
active: growth inhibition [1] 98% | growth inhibition [4] 93%

COc1ccc(Nc2nc(NN=Cc3ccc(-c4ccc([N+](=O)[O-])cc4)o3)nc(Nc3ccccc3)n2)cc1
active: growth inhibition [4] 100%
inactive: growth inhibition [1] 17% | inhibition [2] -8% | inhibition [3] 5% | outcome [5] | outcome [6] | outcome [7] | outcome [8]

Cc1cc(C(=O)CN2C(=O)NC(C)(c3cccc4ccccc34)C2=O)c(C)n1Cc1ccco1 (configuration not stated)
inactive: growth inhibition [1] 23% | inhibition [2] -2% | inhibition [3] 0% | outcome [5] | outcome [6] | outcome [7] | outcome [8]
active: growth inhibition [4] 90%

Cc1[nH]cnc1-c1cccc(NC(=O)c2cc3ccccc3s2)c1
inactive: growth inhibition [1] 48% | inhibition [2] 5% | inhibition [3] -5% | outcome [5] | outcome [6] | outcome [7] | outcome [8]
active: growth inhibition [4] 99%

Cc1cnc(NCCc2ccc(F)cc2)nc1N[C@@H](CC(C)C)C(=O)Nc1ccccc1
inactive: growth inhibition [1] 29% | inhibition [2] 19% | inhibition [3] -1% | outcome [5] | outcome [6] | outcome [7] | outcome [8]
active: growth inhibition [4] 87%

Cc1noc(C)c1-c1cccc(CNCc2ccc(-c3ccc(-c4nc5ccc(F)cc5[nH]4)s3)cc2)c1
active: growth inhibition [1] 93% | growth inhibition [4] 102%
inactive: inhibition [2] 45% | inhibition [3] 6% | outcome [5] | outcome [6] | outcome [7] | outcome [8]

N#Cc1cccc(NC(=O)Nc2ccc3c(c2)CCN(C2CCC2)CC3)c1
active: growth inhibition [4] 91%
inactive: growth inhibition [1] 26% | inhibition [2] 22% | inhibition [3] -3% | outcome [5] | outcome [6] | outcome [7] | outcome [8]

CN1CCN(c2ccc(Nc3c(C(N)=O)cnc4cc(-c5ccoc5)ccc34)cc2)CC1
inactive: inhibition [2] 14% | inhibition [3] -3% | outcome [5] | outcome [6] | outcome [7] | outcome [8]
active: growth inhibition [1] 99% | growth inhibition [4] 101%

CC(C)CCOc1ccc(NC(=O)c2cccs2)cc1
active: growth inhibition [1] 95% | growth inhibition [4] 95%
inactive: inhibition [2] 11% | inhibition [3] -3% | outcome [5] | outcome [6] | outcome [7] | outcome [8]

COC(=O)c1cccc(NC(=O)NCCNc2ccnc(Nc3ccc(F)cc3)n2)c1
active: growth inhibition [4] 93%
inactive: growth inhibition [1] 5% | inhibition [2] 10% | inhibition [3] -6% | outcome [5] | outcome [6] | outcome [7] | outcome [8]

O=C(Nc1ccc2c(c1)CCN(C1CCC1)CC2)c1ccc(-n2ccnc2)cn1
inactive: growth inhibition [1] -1% | inhibition [2] 8% | inhibition [3] 0% | outcome [5] | outcome [6] | outcome [7] | outcome [8]
active: growth inhibition [4] 92%

COc1ccc(Nc2nccc(-c3c(-c4cccc(NC(=O)c5c(F)cccc5F)c4)nn4ccccc34)n2)cc1Cl
inactive: inhibition [3] -1% | outcome [5] | outcome [6] | outcome [7] | outcome [8]
active: growth inhibition [1] 71% | inhibition [2] 61% | growth inhibition [4] 95%

COc1ccc2nc(C)cc(NC3Cc4ccccc4C3)c2c1
inactive: growth inhibition [1] 13% | inhibition [2] 20% | inhibition [3] 5% | outcome [5] | outcome [6] | outcome [7] | outcome [8]
active: growth inhibition [4] 98%

CC1(C)N=C(N)NC(Nc2ccc(Cl)cc2)=N1
active: growth inhibition [4] 97%
inactive: growth inhibition [1] -1% | inhibition [2] 8% | inhibition [3] -2% | outcome [5] | outcome [6] | outcome [7] | outcome [8]

FC(F)(F)c1ccc2nc(-c3cccc(-c4cccc(CNCCc5ccncc5)c4)c3)[nH]c2c1
inactive: inhibition [2] 31% | inhibition [3] -8% | outcome [5] | outcome [6] | outcome [7] | outcome [8]
active: growth inhibition [1] 97% | growth inhibition [4] 99%

CCN(CC)CCNc1ccnc2[nH]c3ccc(Cl)cc3c12
active: growth inhibition [1] 92% | growth inhibition [4] 100%
inactive: inhibition [2] 3% | inhibition [3] 1% | outcome [5] | outcome [6] | outcome [7] | outcome [8]

CCCCCCc1cc(OC)c(OC)cc1C(C)Nc1ccnc2cc(Cl)ccc12 (configuration not stated)
active: growth inhibition [1] 79% | growth inhibition [4] 95%
inactive: inhibition [2] 6% | inhibition [3] -4% | outcome [5] | outcome [6] | outcome [7] | outcome [8]

CN1CCN(c2ccc(-c3nc4c(C(N)=O)c(OCc5cc(Cl)cc(Cl)c5)ccc4[nH]3)cc2)CC1
active: growth inhibition [1] 85% | growth inhibition [4] 100%
inactive: inhibition [2] 45% | inhibition [3] -2% | outcome [5] | outcome [6] | outcome [7] | outcome [8]

COc1ccc2ncc(F)c(CCN3CCC4(CC3)COC(c3cc5c(cn3)OCCO5)=N4)c2n1
inactive: inhibition [3] 5% | outcome [5] | outcome [6] | outcome [7] | outcome [8]
active: growth inhibition [1] 83% | inhibition [2] 79% | growth inhibition [4] 89%

O=C(Nc1cccc(CN2CCCN(Cc3cccnc3)CC2)c1)c1ccc(Cl)c(Cl)c1
inactive: growth inhibition [1] 19% | inhibition [2] 16% | inhibition [3] -2% | outcome [5] | outcome [6] | outcome [7] | outcome [8]
active: growth inhibition [4] 84%
